# Data reported in article PMC7862700, “An all-to-all approach to the identification of sequence-specific readers for epigenetic DNA modifications on cytosine”.
# Experiments:
# Assay in all cases: DAPPL (digital affinity profiling via proximity ligation, sequencing); 10 mM Tris-HCl pH 7.5, 50 mM NaCl, 1 mM DTT, 4% glycerol, room temperature, 30 min; GST-TFs on glutathione beads, 16-mer random dsDNA library, 0.1% formaldehyde crosslink after washing; high values mean tight binding
# FLI1 = target: T1, FLI1 (Homo sapiens, UniProt Q01543 1-452); conditions: protein: recombinant; tags: N-terminal GST; dsDNA, one strand shown
# T1 sequence: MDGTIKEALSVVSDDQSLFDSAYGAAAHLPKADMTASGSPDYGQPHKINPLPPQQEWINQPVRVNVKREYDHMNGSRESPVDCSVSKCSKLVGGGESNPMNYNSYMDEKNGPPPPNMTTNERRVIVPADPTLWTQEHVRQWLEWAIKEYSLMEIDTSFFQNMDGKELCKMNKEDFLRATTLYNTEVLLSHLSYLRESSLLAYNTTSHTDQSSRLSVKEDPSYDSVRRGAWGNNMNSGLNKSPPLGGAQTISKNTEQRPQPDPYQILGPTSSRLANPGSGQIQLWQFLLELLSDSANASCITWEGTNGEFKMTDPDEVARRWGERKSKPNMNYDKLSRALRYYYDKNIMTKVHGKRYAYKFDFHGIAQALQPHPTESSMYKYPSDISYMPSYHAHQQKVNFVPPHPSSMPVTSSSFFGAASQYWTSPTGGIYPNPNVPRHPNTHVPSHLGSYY
# In short: (§1)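 GST fusions of human transcription factors were expressed in yeast and captured with glutathione beads. Once given DNA barcodes and pooled alongside a tag-only sample, they were incubated for 30 min at room temperature with 200 nmole of a random double-stranded 16-mer DNA library in Tris/NaCl/DTT/glycerol buffer, then washed, crosslinked (0.1% formaldehyde), proximity-ligated, PCR-amplified and sequenced on an Illumina NextSeq500. The binding signal of each hexamer is its read frequency for a factor divided by its frequency for the tag-only sample.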
# ELK1 = target: T2, ELK1 (Homo sapiens, UniProt P19419 1-428); conditions: protein: recombinant; tags: N-terminal GST; dsDNA, one strand shown
# T2 sequence: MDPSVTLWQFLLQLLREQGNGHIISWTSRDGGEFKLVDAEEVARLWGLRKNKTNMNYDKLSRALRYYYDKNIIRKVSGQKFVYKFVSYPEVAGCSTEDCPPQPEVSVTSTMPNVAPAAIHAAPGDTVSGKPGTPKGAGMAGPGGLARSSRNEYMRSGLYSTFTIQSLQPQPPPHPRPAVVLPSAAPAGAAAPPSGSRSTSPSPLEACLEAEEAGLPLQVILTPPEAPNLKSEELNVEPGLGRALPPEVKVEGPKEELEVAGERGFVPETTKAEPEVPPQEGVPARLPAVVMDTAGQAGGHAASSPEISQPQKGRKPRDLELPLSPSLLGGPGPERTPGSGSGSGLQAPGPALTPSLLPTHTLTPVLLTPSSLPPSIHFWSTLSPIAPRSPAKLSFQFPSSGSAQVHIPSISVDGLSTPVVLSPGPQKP
# In short: as §1
# GABPA = target: T3, GABPA (Homo sapiens, UniProt Q06546 1-454); conditions: protein: recombinant; tags: N-terminal GST; dsDNA, one strand shown
# T3 sequence: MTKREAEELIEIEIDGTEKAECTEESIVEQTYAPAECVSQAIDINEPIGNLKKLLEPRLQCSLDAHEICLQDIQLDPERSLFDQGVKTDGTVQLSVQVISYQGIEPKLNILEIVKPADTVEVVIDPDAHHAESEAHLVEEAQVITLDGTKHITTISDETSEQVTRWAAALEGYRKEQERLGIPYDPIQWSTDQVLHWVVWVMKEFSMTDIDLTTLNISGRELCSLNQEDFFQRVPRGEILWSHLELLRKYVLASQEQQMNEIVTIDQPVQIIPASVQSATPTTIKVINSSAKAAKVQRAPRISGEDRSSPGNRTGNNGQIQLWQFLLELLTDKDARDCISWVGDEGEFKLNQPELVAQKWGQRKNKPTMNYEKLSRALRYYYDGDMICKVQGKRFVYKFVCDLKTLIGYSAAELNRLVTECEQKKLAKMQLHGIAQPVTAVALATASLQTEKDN
# In short: as §1
# ERG = target: T4, ERG (Homo sapiens, UniProt P11308 1-479); conditions: protein: recombinant; tags: N-terminal GST; dsDNA, one strand shown
# T4 sequence: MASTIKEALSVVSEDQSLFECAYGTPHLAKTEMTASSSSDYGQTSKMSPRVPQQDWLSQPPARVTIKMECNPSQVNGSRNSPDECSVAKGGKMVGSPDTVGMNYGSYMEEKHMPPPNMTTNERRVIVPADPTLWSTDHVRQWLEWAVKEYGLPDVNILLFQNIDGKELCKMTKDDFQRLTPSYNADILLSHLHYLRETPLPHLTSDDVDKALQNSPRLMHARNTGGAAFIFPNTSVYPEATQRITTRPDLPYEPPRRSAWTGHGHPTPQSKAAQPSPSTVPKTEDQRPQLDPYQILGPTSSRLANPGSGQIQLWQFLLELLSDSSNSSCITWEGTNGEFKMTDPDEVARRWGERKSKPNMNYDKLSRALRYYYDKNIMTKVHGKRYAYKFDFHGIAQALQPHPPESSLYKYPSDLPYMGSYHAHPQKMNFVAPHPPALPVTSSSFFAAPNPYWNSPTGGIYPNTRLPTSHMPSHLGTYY
# In short: as §1
# ELF1 = ELF1 (Homo sapiens, UniProt P32519 1-619); conditions: protein: recombinant; tags: N-terminal GST; dsDNA, one strand shown
# In short: as §1
# EHF = target: T5, EHF (Homo sapiens, UniProt Q9NZC4 1-300); conditions: protein: recombinant; tags: N-terminal GST; dsDNA, one strand shown
# T5 sequence: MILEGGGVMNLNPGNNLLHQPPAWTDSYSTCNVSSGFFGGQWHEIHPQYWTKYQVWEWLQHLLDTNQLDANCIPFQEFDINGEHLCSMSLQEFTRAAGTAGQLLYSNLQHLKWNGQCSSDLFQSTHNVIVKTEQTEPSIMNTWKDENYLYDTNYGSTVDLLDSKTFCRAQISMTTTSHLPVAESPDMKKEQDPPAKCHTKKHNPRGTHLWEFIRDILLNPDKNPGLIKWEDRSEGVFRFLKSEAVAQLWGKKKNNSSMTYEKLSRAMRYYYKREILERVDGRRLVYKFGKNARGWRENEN
# In short: as §1
# SPI1 = SPI1 (Homo sapiens, UniProt P17947 1-270); conditions: protein: recombinant; tags: N-terminal GST; dsDNA, one strand shown
# In short: as §1
# SPIB = SPIB (Homo sapiens, UniProt Q01892 1-262); conditions: protein: recombinant; tags: N-terminal GST; dsDNA, one strand shown
# In short: as §1
# ELK3 = target: T6, ELK3 (Homo sapiens, UniProt P41970 1-407); conditions: protein: recombinant; tags: N-terminal GST; dsDNA, one strand shown
# T6 sequence: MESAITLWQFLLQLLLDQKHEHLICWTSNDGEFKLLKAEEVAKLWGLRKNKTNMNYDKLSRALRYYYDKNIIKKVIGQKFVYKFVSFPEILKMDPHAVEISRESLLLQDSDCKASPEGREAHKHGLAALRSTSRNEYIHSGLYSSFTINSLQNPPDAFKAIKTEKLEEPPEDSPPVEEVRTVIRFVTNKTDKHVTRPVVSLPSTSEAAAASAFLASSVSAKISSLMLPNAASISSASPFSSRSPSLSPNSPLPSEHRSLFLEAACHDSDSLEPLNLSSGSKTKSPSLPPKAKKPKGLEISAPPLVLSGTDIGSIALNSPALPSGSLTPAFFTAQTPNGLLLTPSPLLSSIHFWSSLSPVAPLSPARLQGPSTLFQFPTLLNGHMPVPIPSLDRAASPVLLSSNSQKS
# In short: as §1
# FEV = target: T7, FEV (Homo sapiens, UniProt Q99581 1-238); conditions: protein: recombinant; tags: N-terminal GST; dsDNA, one strand shown
# T7 sequence: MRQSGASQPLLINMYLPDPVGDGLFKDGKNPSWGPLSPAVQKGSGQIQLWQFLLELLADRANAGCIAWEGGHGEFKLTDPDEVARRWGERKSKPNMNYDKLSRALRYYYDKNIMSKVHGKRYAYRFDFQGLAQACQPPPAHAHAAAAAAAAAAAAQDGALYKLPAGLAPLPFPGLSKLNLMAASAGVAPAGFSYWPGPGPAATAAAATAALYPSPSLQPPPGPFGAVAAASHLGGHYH
# In short: as §1
# ETV5 = ETV5 (Homo sapiens, UniProt P41161 1-510); conditions: protein: recombinant; tags: N-terminal GST; dsDNA, one strand shown
# In short: as §1
# HSF1 = HSF1 (Homo sapiens, UniProt Q00613 1-529); conditions: protein: recombinant; tags: N-terminal GST; chain copies: 3; dsDNA, one strand shown
# In short: as §1
# SPIC = target: T8, SPIC (Homo sapiens, UniProt Q8N5J4 1-248); conditions: protein: recombinant; tags: N-terminal GST; dsDNA, one strand shown
# T8 sequence: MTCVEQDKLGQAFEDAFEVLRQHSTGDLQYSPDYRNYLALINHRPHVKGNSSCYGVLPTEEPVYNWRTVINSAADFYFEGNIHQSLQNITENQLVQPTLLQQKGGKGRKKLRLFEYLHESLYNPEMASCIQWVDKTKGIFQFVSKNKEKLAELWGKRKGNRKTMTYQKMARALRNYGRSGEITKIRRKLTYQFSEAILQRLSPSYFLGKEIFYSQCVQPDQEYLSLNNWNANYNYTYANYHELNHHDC
# In short: as §1
# ELF4 = ELF4 (Homo sapiens, UniProt Q99607 1-663); conditions: protein: recombinant; tags: N-terminal GST; dsDNA, one strand shown
# In short: as §1
# ELK4 = target: T9, ELK4 (Homo sapiens, UniProt P28324-2 1-405); conditions: protein: recombinant; tags: N-terminal GST; dsDNA, one strand shown
# T9 sequence: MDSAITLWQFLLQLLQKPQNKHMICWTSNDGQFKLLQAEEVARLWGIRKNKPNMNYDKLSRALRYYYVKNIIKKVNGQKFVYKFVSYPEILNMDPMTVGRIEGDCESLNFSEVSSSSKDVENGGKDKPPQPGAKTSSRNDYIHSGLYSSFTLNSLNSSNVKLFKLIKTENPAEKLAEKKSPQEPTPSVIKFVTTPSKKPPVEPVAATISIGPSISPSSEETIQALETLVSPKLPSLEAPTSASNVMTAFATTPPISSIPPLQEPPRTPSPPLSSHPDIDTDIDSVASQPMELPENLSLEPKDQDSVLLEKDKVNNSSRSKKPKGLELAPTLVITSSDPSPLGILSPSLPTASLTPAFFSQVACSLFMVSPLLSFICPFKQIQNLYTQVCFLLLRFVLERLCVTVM
# In short: as §1
# ETV2 = target: T10, ETV2 (Homo sapiens, UniProt O00321 1-342); conditions: protein: recombinant; tags: N-terminal GST; dsDNA, one strand shown
# T10 sequence: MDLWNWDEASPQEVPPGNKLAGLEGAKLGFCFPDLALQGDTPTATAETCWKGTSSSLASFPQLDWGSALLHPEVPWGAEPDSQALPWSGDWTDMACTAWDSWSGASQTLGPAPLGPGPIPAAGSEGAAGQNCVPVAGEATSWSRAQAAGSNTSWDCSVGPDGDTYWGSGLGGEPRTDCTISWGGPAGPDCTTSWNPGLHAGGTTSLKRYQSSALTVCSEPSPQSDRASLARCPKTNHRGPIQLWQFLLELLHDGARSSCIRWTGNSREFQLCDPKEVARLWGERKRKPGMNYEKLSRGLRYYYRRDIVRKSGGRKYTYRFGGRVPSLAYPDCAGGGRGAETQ
# In short: as §1
# ELF3 = target: T11, ELF3 (Homo sapiens, UniProt P78545 1-371); conditions: protein: recombinant; tags: N-terminal GST; dsDNA, one strand shown
# T11 sequence: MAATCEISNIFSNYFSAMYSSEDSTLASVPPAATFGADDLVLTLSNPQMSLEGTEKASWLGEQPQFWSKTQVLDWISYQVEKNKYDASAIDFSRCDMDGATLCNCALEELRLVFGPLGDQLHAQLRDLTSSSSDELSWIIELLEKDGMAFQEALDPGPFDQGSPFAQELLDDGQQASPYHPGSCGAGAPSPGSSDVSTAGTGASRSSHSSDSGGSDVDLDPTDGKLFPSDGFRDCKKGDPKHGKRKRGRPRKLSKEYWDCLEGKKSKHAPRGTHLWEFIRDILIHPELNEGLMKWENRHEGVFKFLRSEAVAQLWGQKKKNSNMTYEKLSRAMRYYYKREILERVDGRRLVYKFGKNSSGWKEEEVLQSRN
# In short: as §1
# CRX = CRX (Homo sapiens, UniProt O43186 1-299); conditions: protein: recombinant; tags: N-terminal GST; dsDNA, one strand shown
# In short: as §1
# ETV1 = ETV1 (Homo sapiens, UniProt P50549 1-477); conditions: protein: recombinant; tags: N-terminal GST; dsDNA, one strand shown
# In short: as §1
# ETV5, sequence (P41161 whole entry): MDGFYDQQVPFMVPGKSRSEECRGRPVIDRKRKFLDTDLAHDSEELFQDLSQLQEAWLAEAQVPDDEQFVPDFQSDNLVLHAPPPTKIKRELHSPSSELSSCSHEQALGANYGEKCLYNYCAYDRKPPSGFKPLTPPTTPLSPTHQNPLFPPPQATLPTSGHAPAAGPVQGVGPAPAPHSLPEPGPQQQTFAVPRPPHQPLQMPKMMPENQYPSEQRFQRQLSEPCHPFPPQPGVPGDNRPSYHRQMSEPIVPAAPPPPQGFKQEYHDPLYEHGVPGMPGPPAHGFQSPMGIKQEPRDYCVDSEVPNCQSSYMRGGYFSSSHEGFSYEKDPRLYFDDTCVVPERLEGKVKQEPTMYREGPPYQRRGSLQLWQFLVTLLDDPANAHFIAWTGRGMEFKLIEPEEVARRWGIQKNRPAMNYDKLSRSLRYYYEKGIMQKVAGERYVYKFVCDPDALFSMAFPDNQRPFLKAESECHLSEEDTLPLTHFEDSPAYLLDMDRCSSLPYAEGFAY
# HSF1, sequence (Q00613 whole entry): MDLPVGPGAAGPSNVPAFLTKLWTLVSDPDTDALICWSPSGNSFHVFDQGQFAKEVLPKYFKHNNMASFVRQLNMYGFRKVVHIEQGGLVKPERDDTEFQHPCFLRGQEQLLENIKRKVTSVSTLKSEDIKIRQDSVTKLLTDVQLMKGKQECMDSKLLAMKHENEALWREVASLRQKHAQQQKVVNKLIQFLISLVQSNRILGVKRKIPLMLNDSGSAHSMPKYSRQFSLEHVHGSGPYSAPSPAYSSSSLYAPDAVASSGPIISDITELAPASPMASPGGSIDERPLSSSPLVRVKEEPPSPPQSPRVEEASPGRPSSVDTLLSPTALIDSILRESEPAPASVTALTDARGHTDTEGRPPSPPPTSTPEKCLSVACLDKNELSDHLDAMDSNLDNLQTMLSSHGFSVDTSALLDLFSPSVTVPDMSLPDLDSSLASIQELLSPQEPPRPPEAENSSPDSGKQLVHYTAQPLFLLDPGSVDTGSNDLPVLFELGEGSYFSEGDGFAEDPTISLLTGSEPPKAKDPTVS
# ELF1, sequence (P32519 whole entry): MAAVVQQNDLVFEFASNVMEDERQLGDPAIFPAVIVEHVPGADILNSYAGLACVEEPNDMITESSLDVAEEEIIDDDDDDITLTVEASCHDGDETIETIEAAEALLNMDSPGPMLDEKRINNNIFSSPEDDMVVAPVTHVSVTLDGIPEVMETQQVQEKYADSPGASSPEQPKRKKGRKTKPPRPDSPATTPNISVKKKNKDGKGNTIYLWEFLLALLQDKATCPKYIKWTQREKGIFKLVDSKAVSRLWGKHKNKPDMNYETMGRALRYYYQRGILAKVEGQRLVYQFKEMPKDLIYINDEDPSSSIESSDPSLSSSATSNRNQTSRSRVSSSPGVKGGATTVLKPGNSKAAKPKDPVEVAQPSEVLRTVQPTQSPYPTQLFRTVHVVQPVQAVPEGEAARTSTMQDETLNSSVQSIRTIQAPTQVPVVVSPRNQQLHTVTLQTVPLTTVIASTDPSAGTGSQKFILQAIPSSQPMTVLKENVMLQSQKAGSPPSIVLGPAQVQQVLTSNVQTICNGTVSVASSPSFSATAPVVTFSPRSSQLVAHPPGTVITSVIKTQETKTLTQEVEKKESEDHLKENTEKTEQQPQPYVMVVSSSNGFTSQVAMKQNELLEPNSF
# ELF4, sequence (Q99607 whole entry): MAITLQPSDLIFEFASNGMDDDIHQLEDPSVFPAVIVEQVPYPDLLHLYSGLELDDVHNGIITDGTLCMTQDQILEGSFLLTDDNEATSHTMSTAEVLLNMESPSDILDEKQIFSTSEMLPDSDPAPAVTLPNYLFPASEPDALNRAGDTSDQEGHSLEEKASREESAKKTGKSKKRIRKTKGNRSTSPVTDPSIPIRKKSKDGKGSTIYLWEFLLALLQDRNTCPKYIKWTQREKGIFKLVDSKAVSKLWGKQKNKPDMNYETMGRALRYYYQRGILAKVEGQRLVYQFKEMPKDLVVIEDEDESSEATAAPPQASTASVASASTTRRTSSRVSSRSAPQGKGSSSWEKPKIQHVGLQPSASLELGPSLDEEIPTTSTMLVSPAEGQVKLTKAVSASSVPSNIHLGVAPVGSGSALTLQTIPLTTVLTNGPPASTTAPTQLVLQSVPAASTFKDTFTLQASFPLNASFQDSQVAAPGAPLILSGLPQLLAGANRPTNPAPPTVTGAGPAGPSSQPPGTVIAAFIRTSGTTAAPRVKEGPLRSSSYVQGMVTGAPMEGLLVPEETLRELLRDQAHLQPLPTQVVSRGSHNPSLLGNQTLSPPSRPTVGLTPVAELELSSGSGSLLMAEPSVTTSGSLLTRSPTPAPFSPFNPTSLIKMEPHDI
# SPIB, sequence (Q01892 whole entry): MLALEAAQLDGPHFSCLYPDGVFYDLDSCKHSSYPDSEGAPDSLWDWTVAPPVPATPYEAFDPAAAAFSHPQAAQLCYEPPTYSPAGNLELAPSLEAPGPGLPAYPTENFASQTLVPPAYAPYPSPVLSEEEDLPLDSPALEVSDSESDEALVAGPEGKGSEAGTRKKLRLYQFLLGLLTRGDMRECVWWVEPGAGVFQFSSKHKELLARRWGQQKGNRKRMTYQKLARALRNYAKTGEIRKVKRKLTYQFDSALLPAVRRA
# CRX, sequence (O43186 whole entry): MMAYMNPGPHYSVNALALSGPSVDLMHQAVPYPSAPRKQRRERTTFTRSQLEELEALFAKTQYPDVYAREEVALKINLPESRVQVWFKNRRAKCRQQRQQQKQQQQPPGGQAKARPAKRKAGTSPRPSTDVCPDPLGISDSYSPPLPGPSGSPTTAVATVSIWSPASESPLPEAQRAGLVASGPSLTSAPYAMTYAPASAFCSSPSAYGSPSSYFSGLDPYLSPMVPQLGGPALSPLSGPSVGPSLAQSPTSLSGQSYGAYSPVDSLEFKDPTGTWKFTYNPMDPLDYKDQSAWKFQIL
# ETV1, sequence (P50549 whole entry): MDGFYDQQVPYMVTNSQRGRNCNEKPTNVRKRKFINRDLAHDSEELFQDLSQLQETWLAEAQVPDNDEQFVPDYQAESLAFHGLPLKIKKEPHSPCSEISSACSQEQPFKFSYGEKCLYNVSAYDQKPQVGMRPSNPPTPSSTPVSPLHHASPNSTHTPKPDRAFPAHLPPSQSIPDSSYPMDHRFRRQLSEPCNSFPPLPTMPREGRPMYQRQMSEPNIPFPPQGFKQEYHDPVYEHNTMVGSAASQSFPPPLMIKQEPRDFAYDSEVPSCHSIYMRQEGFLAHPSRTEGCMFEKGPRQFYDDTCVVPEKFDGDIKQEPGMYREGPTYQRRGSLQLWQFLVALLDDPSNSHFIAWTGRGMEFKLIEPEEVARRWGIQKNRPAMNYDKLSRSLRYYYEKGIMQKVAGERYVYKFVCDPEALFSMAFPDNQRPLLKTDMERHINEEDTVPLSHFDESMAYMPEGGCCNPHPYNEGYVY
sequence,measurement,setting,value
ATTCTT,binding signal,FLI1,"1.48 fold enrichment (6-mer frequency, TF over GST control)"
same,binding signal,ELK1,"1.44 fold enrichment (6-mer frequency, TF over GST control)"
same,binding signal,GABPA,"1.49 fold enrichment (6-mer frequency, TF over GST control)"
same,binding signal,ERG,"1.5 fold enrichment (6-mer frequency, TF over GST control)"
same,binding signal,ELF1,"1.51 fold enrichment (6-mer frequency, TF over GST control)"
same,binding signal,EHF,"1.45 fold enrichment (6-mer frequency, TF over GST control)"
same,binding signal,SPI1,"1.44 fold enrichment (6-mer frequency, TF over GST control)"
same,binding signal,SPIB,"1.56 fold enrichment (6-mer frequency, TF over GST control)"
same,binding signal,ELK3,"1.61 fold enrichment (6-mer frequency, TF over GST control)"
same,binding signal,FEV,"1.4 fold enrichment (6-mer frequency, TF over GST control)"
same,binding signal,ETV5,"1.4 fold enrichment (6-mer frequency, TF over GST control)"
same,binding signal,HSF1,"1.99 fold enrichment (6-mer frequency, TF over GST control)"
same,binding signal,SPIC,"1.56 fold enrichment (6-mer frequency, TF over GST control)"
same,binding signal,ELF4,"1.47 fold enrichment (6-mer frequency, TF over GST control)"
same,binding signal,ELK4,"1.51 fold enrichment (6-mer frequency, TF over GST control)"
same,binding signal,ETV2,"1.37 fold enrichment (6-mer frequency, TF over GST control)"
same,binding signal,ELF3,"1.45 fold enrichment (6-mer frequency, TF over GST control)"
same,binding signal,CRX,"1.77 fold enrichment (6-mer frequency, TF over GST control)"
same,binding signal,ETV1,"1.56 fold enrichment (6-mer frequency, TF over GST control)"
